Calls of active or inactive are those of the source.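 Rule for the calls: active = cell event count below 40, meaning activity score above 60 where score is 100 minus count; inactive = the rest.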
assay: cytotoxicity in LNCaP prostate cells – cell-based, cell event count, single point, cytotoxicity control for prostate differentiation activator project, confirmation (AID 1076); details: LNCaP cell loss, flow cytometry event count, 4 d; at 100 µM; stronger effect = lower value;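 note: counts scatter-gated live cells after medium removal discards detached dead cells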

| SMILES | cell event count |
| --- | --- |
| COc1ccc(Nc2nc(N)nc(CN3CCC(Cc4ccccc4)CC3)n2)cc1 | 6 (active) |
| Cc1cc(N2CCN(C)CC2)nc2ccc(NC(=O)c3ccc4c(c3)OCO4)cc12 | 57 (inactive) |
| O=c1cc(-c2ccccc2)[nH]c2ccccc12 | 9 (active) |
| CC1CCCCN1CCNC(=O)c1ccc2c(=O)n(CCc3ccccc3)c(=O)[nH]c2c1 (stereo not given) | 168 (inactive) |
| CCOC(=O)c1c(-c2ccc(C)o2)csc1NC(=O)CN1CCN(CC)CC1 | 27 (inactive) |
| CCc1ccc(-c2nc(CN3CCCC(C(=O)NCCc4ccc(OC)c(OC)c4)C3)c(C)o2)cc1 (stereo not given) | 8 (inactive) |
| COc1cc(C(=O)NCc2nnc(SCC(=O)NCc3ccccc3)o2)cc(OC)c1OC | 104 (inactive) |
| COc1ccc(-c2cc(C(F)(F)F)nc(N3CCN(c4ccc(F)cc4)CC3)n2)cc1OC | 184 (inactive) |
| O=C(CSc1nc2sc3c(c2c(=O)n1-c1ccccc1)CCCC3)NCc1ccco1 | 25 (inactive) |
| O=C(CCn1c(=O)oc2ccccc21)NCCCN1CCN(c2ccc(F)cc2)CC1 | 213 (inactive) |
| Cc1cccc(N2CCN(C(=O)CCNC(=O)Cn3ccc4ccccc4c3=O)CC2)c1C | 8 (inactive) |
| Cn1c(C(=O)NCCCN2CCN(c3cccc(Cl)c3)CC2)cc2c(=O)n(C)c3ccccc3c21 | 46 (inactive) |
| Cc1ccccc1OCc1nc(-c2ccc(NC(=O)c3ccc4c(c3)OCO4)cc2)no1 | 31 (inactive) |
| CCn1c(=O)cc(SCC(=O)NCCN2CCN(Cc3ccccc3)CC2)c2ccccc21 | 228 (inactive) |
| O=S(=O)(Nc1cccc2ncccc12)c1cccs1 | 42 (inactive) |
